Results reported in the supplement of paper PMC4371806.
In all, about 1,600 compounds were measured (“plate-normalized OD600 growth (mean of duplicates)”: median about 0.31, lowest 2% from about 0.23 on). For the sample, the lowest values were picked, then their nearest neighbours and some compounds at random.

System: Escherichia coli BW25113
Experiment: plate-normalized OD600 growth (mean of duplicates) (OD600 (normalized)); higher = more growth (less inhibition)
Conditions: 10 µM
Experimental: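 E. coli BW25113 in LB (100 µl, 96-well, no shaking) was exposed to 10 µM of each compound (here the ChemBridge subset of a ~30,000-member library) and grown at 37°C for 24 h or 15°C for 48 h, in duplicate. Growth was read as OD600 and the duplicate ODs were normalized across screening plates to correct plate-to-plate variation.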

Compound	plate-normalized OD600 growth (temperature: 15°C, 48 h)	plate-normalized OD600 growth (temperature: 37°C, 24 h)
COC1CCCCC1NC1CCCCC1 (stereo not given)	0.234	0.614
Cc1ccccc1-n1c(/C=C/c2ccccc2[N+](=O)[O-])nc2ccccc2c1=O	0.239	0.651
COc1ccc(Br)cc1CN1CCN(C)CC1	0.26	0.617
COc1ccccc1N1CCN(Cc2ccc(N(C)C)cc2)CC1	0.234	0.615
COc1cccc(CN2CCN(c3cccc(Cl)c3)CC2)c1	0.26	0.623
O=c1cccc2n1C[C@H]1C[C@H]2CN(Cc2cccc(Cl)c2Cl)C1	0.28	0.659
COc1cc(CN2C[C@@H]3C[C@@H](C2)c2cccc(=O)n2C3)cc(I)c1O	0.263	0.634
COc1cc(Cc2ccc(N)c(OC)c2)ccc1N	0.255	0.625
CCC(N)C(=O)c1ccc(Br)cc1 (stereo not given)	0.219	0.624
Clc1cccc(N2CCN(Cc3ccc4c(c3)OCO4)CC2)c1	0.275	0.647
Cc1[nH]c2ccccc2c1CCCNC1CCCCC1	0.264	0.644
OCCN1CCN(Cc2ccc(F)c(F)c2)CC1	0.247	0.612
COc1cccc(CN2CCN(c3ccccc3)CC2)c1	0.252	0.608
Oc1cccc(CN2CCN(c3ccccc3Cl)CC2)c1	0.26	0.611
Cc1ccccc1CN1CCN(c2ccc([N+](=O)[O-])cc2)CC1	0.23	0.605
O=c1cccc2n1C[C@H]1C[C@H]2CN(Cc2c(Cl)cccc2Cl)C1	0.284	0.625
Cc1ccc2c(c1)C1CN(C)CCC1N2 (stereo not given)	0.227	0.61
Nc1ccc(Oc2ccc(N)cc2)cc1	0.168	0.608
COc1ccc(CN2C(=O)CC(=O)NC2=O)cc1	0.265	0.633
COc1ccc(N2CCN(Cc3ccc(N(C)C)cc3)CC2)cc1	0.271	0.65
CCOc1cc(/C=C/[N+](=O)[O-])ccc1O	0.209	0.585
CCN1CCN(Cc2ccc(OC)c(C)c2)CC1	0.261	0.606
Cc1cccc(CN2CCN(c3ccccc3)CC2)c1	0.223	0.663
CN1C(=O)N(C)C(=O)C(CCc2ccncc2)(CCc2ccncc2)C1=O	0.266	0.631
Fc1ccc(CN2CCN(c3cccc(Cl)c3)CC2)c(F)c1	0.253	0.623
Cc1ccc(-c2nc3ccccc3c(=O)n2-c2cccc(O)c2)cc1	0.247	0.61
Fc1ccc(N2CCN(CCc3ccccc3)CC2)cc1	0.24	0.615
Oc1cccc(CN2CCN(c3ccc(F)cc3)CC2)c1	0.222	0.646
Cc1cccc(C)c1-n1nnnc1C1(Nc2cccc(O)c2)CCCCC1	0.252	0.643
CN1C(=O)C(C2(C#N)CCCCC2)C(=O)N(C)C1=O	0.264	0.635
